Assay in all cases: DAPPL (digital affinity profiling via proximity ligation, sequencing); 10 mM Tris-HCl pH 7.5, 50 mM NaCl, 1 mM DTT, 4% glycerol, room temperature, 30 min; GST-TFs on glutathione beads, 16-mer random dsDNA library, 0.1% formaldehyde crosslink after washing; high values mean tight binding
What all share (conditions): protein: recombinant; tags: N-terminal GST; dsDNA, one strand shown

Assay [1] has as its target T1, FLI1 (Homo sapiens, UniProt Q01543 1-452).
T1 sequence: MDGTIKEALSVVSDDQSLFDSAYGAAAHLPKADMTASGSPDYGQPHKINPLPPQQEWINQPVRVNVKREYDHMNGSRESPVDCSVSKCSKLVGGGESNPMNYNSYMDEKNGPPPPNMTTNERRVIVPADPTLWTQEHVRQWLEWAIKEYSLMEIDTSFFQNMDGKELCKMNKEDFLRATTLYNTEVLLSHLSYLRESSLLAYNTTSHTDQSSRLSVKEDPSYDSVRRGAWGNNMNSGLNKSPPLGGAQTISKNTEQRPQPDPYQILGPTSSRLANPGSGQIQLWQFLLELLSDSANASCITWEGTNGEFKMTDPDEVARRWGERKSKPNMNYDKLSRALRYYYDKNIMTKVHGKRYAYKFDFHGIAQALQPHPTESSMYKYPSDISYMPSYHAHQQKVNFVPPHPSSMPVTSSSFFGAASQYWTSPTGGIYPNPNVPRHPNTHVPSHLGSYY
The method, boiled down:
(§1)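 Binding signal is each hexamer's read frequency for a factor divided by its frequency in the tag-only sample. The factors were GST-fused human transcription factors from yeast, captured on glutathione beads, DNA-barcoded and pooled with that sample. Pools were incubated with 200 nmole of a random double-stranded 16-mer DNA library in Tris/NaCl/DTT/glycerol buffer at room temperature for 30 min, then washed, crosslinked with 0.1% formaldehyde, proximity-ligated with BsaI/T4 ligase (1 h, 37 °C), PCR-amplified and sequenced on an Illumina NextSeq500.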

For assay [2], the target named is T2, ELK1 (Homo sapiens, UniProt P19419 1-428).
T2 sequence: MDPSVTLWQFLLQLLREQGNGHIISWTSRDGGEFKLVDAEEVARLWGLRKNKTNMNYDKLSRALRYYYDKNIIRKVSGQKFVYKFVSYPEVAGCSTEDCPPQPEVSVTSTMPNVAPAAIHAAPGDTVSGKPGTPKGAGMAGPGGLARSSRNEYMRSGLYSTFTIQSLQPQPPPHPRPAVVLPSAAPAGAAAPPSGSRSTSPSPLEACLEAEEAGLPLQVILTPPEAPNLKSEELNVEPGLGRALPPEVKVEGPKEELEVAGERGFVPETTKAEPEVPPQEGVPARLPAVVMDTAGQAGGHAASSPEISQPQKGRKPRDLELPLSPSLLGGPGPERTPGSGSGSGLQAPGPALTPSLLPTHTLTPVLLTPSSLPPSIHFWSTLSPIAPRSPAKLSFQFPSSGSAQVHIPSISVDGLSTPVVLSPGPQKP
The method, boiled down: as §1

Assay [3] deals with T3, GABPA (Homo sapiens, UniProt Q06546 1-454).
T3 sequence: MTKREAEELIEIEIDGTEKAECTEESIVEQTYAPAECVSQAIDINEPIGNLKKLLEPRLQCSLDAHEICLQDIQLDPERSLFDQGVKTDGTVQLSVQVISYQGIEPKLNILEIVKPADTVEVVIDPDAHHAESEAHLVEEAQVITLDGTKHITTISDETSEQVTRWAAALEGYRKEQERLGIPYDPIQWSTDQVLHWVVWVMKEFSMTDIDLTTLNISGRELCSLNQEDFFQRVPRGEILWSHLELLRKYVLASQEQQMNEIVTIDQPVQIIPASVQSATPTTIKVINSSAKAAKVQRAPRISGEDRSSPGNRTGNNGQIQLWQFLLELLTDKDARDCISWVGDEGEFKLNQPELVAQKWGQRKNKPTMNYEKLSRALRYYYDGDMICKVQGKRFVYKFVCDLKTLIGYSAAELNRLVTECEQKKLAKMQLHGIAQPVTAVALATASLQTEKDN
The method, boiled down: as §1

In assay [4] the target is T4, ERG (Homo sapiens, UniProt P11308 1-479).
T4 sequence: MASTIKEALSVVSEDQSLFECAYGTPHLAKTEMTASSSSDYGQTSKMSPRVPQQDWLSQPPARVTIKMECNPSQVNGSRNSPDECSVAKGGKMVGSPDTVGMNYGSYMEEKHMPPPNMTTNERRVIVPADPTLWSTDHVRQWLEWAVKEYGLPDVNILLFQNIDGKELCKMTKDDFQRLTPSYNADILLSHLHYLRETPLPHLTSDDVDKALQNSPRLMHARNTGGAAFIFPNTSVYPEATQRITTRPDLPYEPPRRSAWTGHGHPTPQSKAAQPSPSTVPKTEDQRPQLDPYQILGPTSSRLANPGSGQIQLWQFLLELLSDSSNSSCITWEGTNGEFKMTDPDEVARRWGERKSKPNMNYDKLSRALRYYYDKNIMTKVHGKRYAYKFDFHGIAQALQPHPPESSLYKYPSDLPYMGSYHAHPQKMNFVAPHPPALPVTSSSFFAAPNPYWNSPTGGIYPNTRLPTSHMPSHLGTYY
The method, boiled down:
as §1

Assay [5] concerns the target ELF1 (Homo sapiens, UniProt P32519 1-619). The method, boiled down:
as §1

Assay [6] concerns the target T5, EHF (Homo sapiens, UniProt Q9NZC4 1-300).
T5 sequence: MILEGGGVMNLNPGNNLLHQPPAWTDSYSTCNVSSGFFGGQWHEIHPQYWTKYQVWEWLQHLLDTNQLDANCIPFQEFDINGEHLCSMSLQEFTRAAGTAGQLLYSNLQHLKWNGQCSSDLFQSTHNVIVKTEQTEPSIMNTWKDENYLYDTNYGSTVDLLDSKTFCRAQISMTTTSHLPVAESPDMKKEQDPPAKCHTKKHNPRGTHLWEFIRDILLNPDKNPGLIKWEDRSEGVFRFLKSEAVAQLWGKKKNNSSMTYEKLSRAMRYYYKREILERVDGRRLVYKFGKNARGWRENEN
The method, boiled down:
as §1

For assay [7], the target named is SPI1 (Homo sapiens, UniProt P17947 1-270). The method, boiled down: as §1
For assay [8], the target named is SPIB (Homo sapiens, UniProt Q01892 1-262). The method, boiled down:
as §1

Assay [9] addresses T6, ELK3 (Homo sapiens, UniProt P41970 1-407).
T6 sequence: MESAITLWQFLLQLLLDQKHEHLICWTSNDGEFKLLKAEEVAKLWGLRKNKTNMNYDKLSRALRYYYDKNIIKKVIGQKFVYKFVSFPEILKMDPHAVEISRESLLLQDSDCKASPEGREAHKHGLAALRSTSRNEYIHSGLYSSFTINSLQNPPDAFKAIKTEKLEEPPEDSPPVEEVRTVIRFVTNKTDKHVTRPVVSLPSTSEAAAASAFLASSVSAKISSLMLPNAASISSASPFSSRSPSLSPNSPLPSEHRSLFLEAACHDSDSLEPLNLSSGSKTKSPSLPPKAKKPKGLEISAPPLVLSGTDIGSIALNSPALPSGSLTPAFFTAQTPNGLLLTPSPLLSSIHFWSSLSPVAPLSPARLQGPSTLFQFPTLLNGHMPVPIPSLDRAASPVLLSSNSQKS
The method, boiled down:
as §1

The target of assay [10] is T7, FEV (Homo sapiens, UniProt Q99581 1-238).
T7 sequence: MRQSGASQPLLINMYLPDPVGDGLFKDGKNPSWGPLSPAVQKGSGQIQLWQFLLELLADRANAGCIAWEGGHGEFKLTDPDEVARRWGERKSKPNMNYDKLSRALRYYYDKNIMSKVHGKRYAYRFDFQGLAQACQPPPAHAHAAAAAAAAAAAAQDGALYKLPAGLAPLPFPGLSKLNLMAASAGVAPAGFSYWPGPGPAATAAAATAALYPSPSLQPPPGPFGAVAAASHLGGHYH
The method, boiled down: as §1

Assay [11] deals with ETV5 (Homo sapiens, UniProt P41161 1-510). The method, boiled down: as §1
In assay [12] the target is T8, SPIC (Homo sapiens, UniProt Q8N5J4 1-248).
T8 sequence: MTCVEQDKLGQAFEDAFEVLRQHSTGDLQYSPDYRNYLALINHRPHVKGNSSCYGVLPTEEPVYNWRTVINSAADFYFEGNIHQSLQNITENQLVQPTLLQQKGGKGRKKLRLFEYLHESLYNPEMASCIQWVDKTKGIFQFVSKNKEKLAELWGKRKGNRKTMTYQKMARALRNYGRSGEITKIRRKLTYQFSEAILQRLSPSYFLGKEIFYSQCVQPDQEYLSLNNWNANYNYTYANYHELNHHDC
The method, boiled down: as §1

The target of assay [13] is ELF4 (Homo sapiens, UniProt Q99607 1-663). The method, boiled down: as §1
Assay [14] concerns the target T9, ELK4 (Homo sapiens, UniProt P28324-2 1-405).
T9 sequence: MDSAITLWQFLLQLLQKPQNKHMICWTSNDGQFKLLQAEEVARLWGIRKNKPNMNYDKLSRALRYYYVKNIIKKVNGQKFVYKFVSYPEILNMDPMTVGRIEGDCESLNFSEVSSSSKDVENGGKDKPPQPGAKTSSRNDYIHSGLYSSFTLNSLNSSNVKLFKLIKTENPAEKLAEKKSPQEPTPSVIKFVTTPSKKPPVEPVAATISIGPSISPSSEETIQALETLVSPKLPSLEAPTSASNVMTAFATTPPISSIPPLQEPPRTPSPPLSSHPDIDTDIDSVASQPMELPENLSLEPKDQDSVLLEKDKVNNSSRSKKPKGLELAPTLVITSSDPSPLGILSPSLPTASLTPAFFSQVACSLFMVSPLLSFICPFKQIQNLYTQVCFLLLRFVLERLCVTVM
The method, boiled down: as §1

Assay [15] has as its target T10, ETV2 (Homo sapiens, UniProt O00321 1-342).
T10 sequence: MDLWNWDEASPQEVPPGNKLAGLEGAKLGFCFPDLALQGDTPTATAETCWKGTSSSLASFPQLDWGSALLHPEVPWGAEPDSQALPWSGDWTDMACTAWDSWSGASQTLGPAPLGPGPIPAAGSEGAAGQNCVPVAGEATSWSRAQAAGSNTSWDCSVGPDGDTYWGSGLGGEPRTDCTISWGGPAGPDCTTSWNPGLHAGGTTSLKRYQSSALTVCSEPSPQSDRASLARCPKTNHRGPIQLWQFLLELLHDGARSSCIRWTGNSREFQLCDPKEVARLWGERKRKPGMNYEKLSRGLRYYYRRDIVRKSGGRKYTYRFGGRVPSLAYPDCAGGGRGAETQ
The method, boiled down: as §1

Assay [16] has as its target T11, ELF3 (Homo sapiens, UniProt P78545 1-371).
T11 sequence: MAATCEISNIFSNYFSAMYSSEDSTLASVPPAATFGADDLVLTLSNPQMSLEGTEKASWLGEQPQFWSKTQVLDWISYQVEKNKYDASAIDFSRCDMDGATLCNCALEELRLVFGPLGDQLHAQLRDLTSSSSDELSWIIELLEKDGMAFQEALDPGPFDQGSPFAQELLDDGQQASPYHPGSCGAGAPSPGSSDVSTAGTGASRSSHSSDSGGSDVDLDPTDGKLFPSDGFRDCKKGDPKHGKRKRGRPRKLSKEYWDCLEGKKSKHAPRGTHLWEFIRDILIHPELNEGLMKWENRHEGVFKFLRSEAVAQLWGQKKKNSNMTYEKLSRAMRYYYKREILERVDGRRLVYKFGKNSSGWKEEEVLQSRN
The method, boiled down:
as §1

Assay [17] concerns the target CRX (Homo sapiens, UniProt O43186 1-299). The method, boiled down:
as §1

In assay [18] the target is ETV1 (Homo sapiens, UniProt P50549 1-477). The method, boiled down:
as §1

ETV1, sequence (P50549 whole entry): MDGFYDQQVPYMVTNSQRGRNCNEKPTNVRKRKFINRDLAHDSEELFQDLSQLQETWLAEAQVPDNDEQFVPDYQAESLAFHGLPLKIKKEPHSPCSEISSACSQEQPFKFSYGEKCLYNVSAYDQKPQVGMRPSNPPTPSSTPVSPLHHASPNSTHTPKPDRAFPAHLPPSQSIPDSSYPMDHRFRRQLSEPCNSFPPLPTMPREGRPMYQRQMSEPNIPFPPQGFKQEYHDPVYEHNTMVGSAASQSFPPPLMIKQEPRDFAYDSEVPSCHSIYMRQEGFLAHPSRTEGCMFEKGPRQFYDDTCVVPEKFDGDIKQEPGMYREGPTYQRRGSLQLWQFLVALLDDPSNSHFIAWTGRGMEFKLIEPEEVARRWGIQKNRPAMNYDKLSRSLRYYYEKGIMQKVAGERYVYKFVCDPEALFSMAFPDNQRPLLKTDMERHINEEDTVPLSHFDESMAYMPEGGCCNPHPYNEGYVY
SPIB, sequence (Q01892 whole entry): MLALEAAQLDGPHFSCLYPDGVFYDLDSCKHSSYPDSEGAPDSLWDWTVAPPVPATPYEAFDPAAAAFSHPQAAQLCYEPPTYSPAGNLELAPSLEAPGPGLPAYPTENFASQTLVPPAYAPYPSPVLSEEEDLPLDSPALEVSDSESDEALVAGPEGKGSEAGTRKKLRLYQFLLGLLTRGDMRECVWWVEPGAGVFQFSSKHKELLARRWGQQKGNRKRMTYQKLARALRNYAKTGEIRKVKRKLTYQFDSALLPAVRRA
ELF4, sequence (Q99607 whole entry): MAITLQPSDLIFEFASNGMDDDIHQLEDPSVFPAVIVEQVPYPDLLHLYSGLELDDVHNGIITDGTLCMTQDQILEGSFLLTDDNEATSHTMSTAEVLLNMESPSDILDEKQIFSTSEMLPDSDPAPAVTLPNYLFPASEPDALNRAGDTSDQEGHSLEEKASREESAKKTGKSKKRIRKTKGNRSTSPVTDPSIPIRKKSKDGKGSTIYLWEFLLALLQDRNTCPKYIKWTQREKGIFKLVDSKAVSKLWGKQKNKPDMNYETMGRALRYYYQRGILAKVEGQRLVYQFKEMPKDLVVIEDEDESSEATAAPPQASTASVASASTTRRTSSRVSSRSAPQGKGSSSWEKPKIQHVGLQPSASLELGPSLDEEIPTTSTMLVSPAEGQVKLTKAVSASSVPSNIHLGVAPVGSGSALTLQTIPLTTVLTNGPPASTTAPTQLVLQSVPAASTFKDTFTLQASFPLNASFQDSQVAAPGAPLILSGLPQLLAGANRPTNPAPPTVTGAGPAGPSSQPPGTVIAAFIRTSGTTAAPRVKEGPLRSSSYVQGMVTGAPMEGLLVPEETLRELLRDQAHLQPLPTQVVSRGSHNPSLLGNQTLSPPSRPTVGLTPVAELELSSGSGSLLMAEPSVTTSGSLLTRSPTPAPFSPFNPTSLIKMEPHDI
ELF1, sequence (P32519 whole entry): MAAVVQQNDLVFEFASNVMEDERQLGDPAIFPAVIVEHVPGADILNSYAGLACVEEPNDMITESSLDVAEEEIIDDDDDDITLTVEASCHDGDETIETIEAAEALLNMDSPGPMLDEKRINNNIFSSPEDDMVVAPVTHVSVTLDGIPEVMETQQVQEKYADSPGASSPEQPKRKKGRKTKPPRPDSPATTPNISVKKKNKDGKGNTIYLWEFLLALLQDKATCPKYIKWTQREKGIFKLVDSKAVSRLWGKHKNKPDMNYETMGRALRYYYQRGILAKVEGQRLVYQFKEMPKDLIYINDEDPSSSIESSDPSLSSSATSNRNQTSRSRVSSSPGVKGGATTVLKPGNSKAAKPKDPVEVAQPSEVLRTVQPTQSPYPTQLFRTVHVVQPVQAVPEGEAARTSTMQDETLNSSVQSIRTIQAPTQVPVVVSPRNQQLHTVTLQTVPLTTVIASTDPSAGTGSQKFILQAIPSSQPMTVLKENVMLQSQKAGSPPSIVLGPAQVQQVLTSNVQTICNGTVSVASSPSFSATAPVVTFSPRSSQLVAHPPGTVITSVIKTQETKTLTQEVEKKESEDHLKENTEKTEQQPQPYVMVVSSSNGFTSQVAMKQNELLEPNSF
CRX, sequence (O43186 whole entry): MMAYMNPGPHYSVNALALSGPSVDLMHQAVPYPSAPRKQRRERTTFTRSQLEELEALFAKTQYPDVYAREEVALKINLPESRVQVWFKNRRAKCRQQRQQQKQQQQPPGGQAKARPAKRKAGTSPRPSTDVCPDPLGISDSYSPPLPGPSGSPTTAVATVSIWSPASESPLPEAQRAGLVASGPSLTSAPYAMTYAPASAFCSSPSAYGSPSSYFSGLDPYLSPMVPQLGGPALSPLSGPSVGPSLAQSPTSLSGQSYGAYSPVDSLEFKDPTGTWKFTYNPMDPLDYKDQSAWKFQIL
ETV5, sequence (P41161 whole entry): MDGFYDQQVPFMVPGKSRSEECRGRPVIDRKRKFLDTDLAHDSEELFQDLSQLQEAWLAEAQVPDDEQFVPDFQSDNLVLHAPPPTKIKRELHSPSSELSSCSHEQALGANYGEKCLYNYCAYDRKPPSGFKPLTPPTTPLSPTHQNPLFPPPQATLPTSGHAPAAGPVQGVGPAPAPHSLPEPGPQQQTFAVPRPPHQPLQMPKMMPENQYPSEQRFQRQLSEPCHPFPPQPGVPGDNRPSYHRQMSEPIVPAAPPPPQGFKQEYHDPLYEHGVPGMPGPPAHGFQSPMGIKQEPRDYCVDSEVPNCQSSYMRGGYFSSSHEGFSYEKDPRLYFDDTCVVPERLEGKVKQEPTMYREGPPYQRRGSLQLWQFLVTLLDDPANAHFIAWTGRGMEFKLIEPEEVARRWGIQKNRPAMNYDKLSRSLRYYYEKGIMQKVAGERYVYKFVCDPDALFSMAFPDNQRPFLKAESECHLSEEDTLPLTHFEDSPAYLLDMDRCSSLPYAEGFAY

Turning to TCACAT, the binding signal is 1.23 fold enrichment (6-mer frequency, TF over GST control) in [1]; 1.25 fold enrichment (6-mer frequency, TF over GST control) in [2]; 1.23 fold enrichment (6-mer frequency, TF over GST control) in assay [3]; 1.29 fold enrichment (6-mer frequency, TF over GST control) in assay [4]; 1.32 fold enrichment (6-mer frequency, TF over GST control) in assay [5]; 1.27 fold enrichment (6-mer frequency, TF over GST control) in assay [6]. Further, the binding signal in assay [7] was 1.32 fold enrichment (6-mer frequency, TF over GST control); in assay [8] it was 1.19 fold enrichment (6-mer frequency, TF over GST control); in assay [9] it was 1.24 fold enrichment (6-mer frequency, TF over GST control); in [10] it was 1.28 fold enrichment (6-mer frequency, TF over GST control); in assay [11] it was 1.28 fold enrichment (6-mer frequency, TF over GST control); in assay [12], 1.11 fold enrichment (6-mer frequency, TF over GST control). Also, the binding signal in assay [13] was 1.15 fold enrichment (6-mer frequency, TF over GST control); in [14], 1.17 fold enrichment (6-mer frequency, TF over GST control); in [15], 1.32 fold enrichment (6-mer frequency, TF over GST control); in assay [16] it was 1.21 fold enrichment (6-mer frequency, TF over GST control); in assay [17] it was 1.09 fold enrichment (6-mer frequency, TF over GST control); in assay [18] it was 1.21 fold enrichment (6-mer frequency, TF over GST control).
On to AAGTCA, for which the binding signal in assay [1] is 1.18 fold enrichment (6-mer frequency, TF over GST control); in assay [2], 1.24 fold enrichment (6-mer frequency, TF over GST control); in [3], 1.15 fold enrichment (6-mer frequency, TF over GST control); in assay [4], 1.26 fold enrichment (6-mer frequency, TF over GST control); in assay [5], 1.17 fold enrichment (6-mer frequency, TF over GST control); in [6], 1.15 fold enrichment (6-mer frequency, TF over GST control). The binding signal was 1.3 fold enrichment (6-mer frequency, TF over GST control) in assay [7]; 1.11 fold enrichment (6-mer frequency, TF over GST control) in assay [8]; 1.28 fold enrichment (6-mer frequency, TF over GST control) in assay [9]; 1.17 fold enrichment (6-mer frequency, TF over GST control) in assay [10]; 1.23 fold enrichment (6-mer frequency, TF over GST control) in assay [11]; 1.1 fold enrichment (6-mer frequency, TF over GST control) in assay [12]. In addition, the binding signal in assay [13] was 1.22 fold enrichment (6-mer frequency, TF over GST control); in assay [14], 1.18 fold enrichment (6-mer frequency, TF over GST control); in [15] it was 1.21 fold enrichment (6-mer frequency, TF over GST control); in assay [16] it was 1.21 fold enrichment (6-mer frequency, TF over GST control); in assay [17], 1.03 fold enrichment (6-mer frequency, TF over GST control); in assay [18], 1.3 fold enrichment (6-mer frequency, TF over GST control).

The record behind these values is article PMC7862700, “An all-to-all approach to the identification of sequence-specific readers for epigenetic DNA modifications on cytosine”.
